# Screens as filed in PubChem BioAssay.
# Most compounds without a hit are left out; they make up all but 6.5% or so of the library.
# Vaccinia Venus: inhibitors of vaccinia virus (Venus reporter). Vaccinia virus Venus reporter expression, fluorescence. Potency, µM (doses to about 36.5 µM), for inactives: at the top dose activity change, negative = inhibition, most hits filed as inhibitors. 330,000 tested, 0.46% active; calls by dose curve; tested in A549 cells; note: potency is the fitted concentration of half-maximal effect; nearly all actives have a fitted effect of over 30% in size
# MARV entry inh: Marburg virus entry inhibition; Marburg virus pseudotyped entry inhibition, cell reporter; Potency, µM (titrated, usually from 37.8 µM), for inactives: at the highest dose activity change, negative = inhibition, usual class: inhibitors; 300,000 tested, 1.8% active; calls by dose curve; tested in HEK293 cells; note: potency is the fitted concentration of half-maximal effect
# FMDV antiviral: antivirals against foot and mouth disease virus; FMDV antiviral cell-based qHTS; Potency, µM (top dose mostly 57.9 µM), for the others: at the highest dose activity change, negative = inhibition, usual class: inhibitors; 410,000 tested, 1.2% active; calls by dose curve; tested in HEK293T cells; note: read-out not given here; potency is the fitted concentration of half-maximal effect; nearly all actives have a fitted effect of over 45% in size
# HCMV inh: human cytomegalovirus inhibition; HFF cells, HCMV-luciferase reporter, 72 h; stronger effect = lower value; activity change, negative = inhibition, % at 57.5 µM; 410,000 tested, 4.5% active; in the data active = activity change below about -60%; inconclusive = no clear call, values can overlap the other calls; inactive = above about -39%
#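 Luciferase read-out from HCMV-luciferase-infected HFFs (MOI 1 PFU/cell) 72 h post infection at 37C; compounds added after 16 h cell attachment; activity normalized between buffer-only basal and Salinomycin (10uM) inhibitor controls.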
# LASV entry inh: Lassa virus entry inhibition. Lassa virus pseudotype entry inhibition, cell reporter. Potency, µM (series often up to 37.9 µM), without a hit: at the highest dose activity change, negative = inhibition, most hits filed as inhibitors. AID 540256. 300,000 tested, 1.2% active; calls by dose curve; tested in HEK293 cells; note: potency is the fitted concentration of half-maximal effect; nearly all actives have a fitted effect of over 50% in size
# Vaccinia mCherry: inhibitors of vaccinia virus infection (mCherry reporter signal) | Vaccinia virus mCherry reporter infection, fluorescence | Potency, µM (highest dose often 36.5 µM), inactives show at the top dose activity change, negative = inhibition, usual class: inhibitors | 310,000 tested, 0.63% active; calls by dose curve; tested in A549 cells; note: potency is the fitted concentration of half-maximal effect; nearly all actives have a fitted effect of over 35% in size
# Numbers without * were called inactive; i = inactive; ? = inconclusive; · = no result given; + = active, no number; ! = not confirmed by another sample; [ ] = dose if it differs, or a comment. % is set by controls: 0 for no effect and ±100 for the full control effect.
SMILES,Vaccinia Venus,MARV entry inh,FMDV antiviral,HCMV inh,LASV entry inh,Vaccinia mCherry
Cc1cc(O)c(Sc2ncn[nH]2)cc1NS(=O)(=O)c1ccc(Cl)cc1,-16%,-26%,-12%,-2,-1%,-27%
COc1ccc(C2c3[nH]c4ccccc4c3C[C@H]3C(=O)N(c4ccccc4C(=O)NCCN4CCOCC4)C(=O)N23)cc1 (some centres undefined),3%,·,1%,14,·,-9%
NC(=O)CC(NC(=O)c1ccccc1)c1ccc(NC2CCCCC2)c([N+](=O)[O-])c1 (centres undefined),-26%,·,-11%,-27,·,-11%
O=C(c1cc(-c2ccc(Cl)cc2)n[nH]1)N1CCN(S(=O)(=O)c2ccc(Br)s2)CC1,?,·,-27%,?,?,11µM*
Nc1ccc(Cc2ccc([N+](=O)[O-])cc2)cc1,-13%,-2%[46.1 µM],-18%,-64*,11%[46.1 µM],-22%
COc1ccc(Cn2ccnc2SCC(=O)Nc2ccc(F)cc2F)cc1,-8%,·,-31%,-23,·,?
COC(=O)C1=C(C(=O)OC)SC2(S1)C(C(=O)OC)=C(C(=O)OC)Sc1c2ssc1=O,7.1µM*,?,32µM*,-77*,11µM*,7.1µM*
Cc1cc(Br)ccc1NC(=S)NCCc1ccccc1,-9%,-25%[46.1 µM],22%,-66*,?,i
O=C(O)CCCOc1ccc(Cl)cc1Cl,?,·,-25%,-30,·,+!
O=C(COC(=O)c1ccccc1OCCOc1ccccc1)Nc1ccc(Br)cc1,-15%,·,·,·,·,-5%
CC(=O)NC(CC(C)C)C(=O)NC(Cc1ccccc1)C(N)=O (centres undefined),·,?,32%,·,1%,·
COc1cccc(CNCCc2c[nH]c3ccccc23)c1OCc1ccc(F)cc1,?,?,?,-14,?,?
CC(/C=N\NC(=O)Cn1c(C)nc2ccccc21)=C\c1ccccc1,-15%,?,?,-86*,-23%,-29%
Cc1nc2c(C)c(C)c(C)c(C)c2nc1C,-1%,0%[14.2 µM],7%,?,2%,i
Nc1c(C(=O)Nc2cccc(F)c2)nnn1-c1ccc2c(c1)OCCO2,-13%,?,-18%,135,4µM*,-17%
COc1ccc(C2/C(=C(/O)c3ccc(F)cc3)C(=O)C(=O)N2CCCN(C)C)cc1 (centres undefined),-3%,6%[46.1 µM],-7%,-83*,22%,-3%
CCOc1ccc(C[C@H]2CC(=O)NC2=O)cc1,·,0%,·,·,·,·
COC(=O)[C@@H]1CC[C@H](C)[C@@H](c2ccc(C)cc2)N1C(=O)c1ccc(C=NOC[C@@H](O)COCc2ccco2)cc1,·,?,·,·,15%[14.3 µM],·
CC1=C(C(=O)NCc2cccc(Cl)c2)C2(CCCCCC2)OC1=O,-12%,·,-9%,?,19%[46.1 µM],-11%
CCN(CC)c1cc(C)c2cc(NC(=O)/C=C/c3cc(OC)c(OC)c(OC)c3)ccc2n1,-6%[7.34 µM],?,-23%,-100*,?,1%[7.34 µM]
COc1cc2c(c(OC)c1OC)-c1ccc(OC)c(=O)cc1C(NC(=O)c1ccccc1)CC2 (centres undefined),?,?,1%,-75*,?,?
Cc1cc(S(=O)(=O)NCCCn2ccnc2)c(C)cc1Cl,-13%,-12%[46.1 µM],27%,-12,5%[46.1 µM],i
CCOc1ccc(CS[C@@H](CC(=O)O)C(=O)O)cc1,·,8%,·,·,·,·
OCCCCNCc1ccc(OCc2ccc(Cl)cc2Cl)cc1,?,5.8µM*,·,-15,?,28µM*
O=C(c1ccccc1Cl)N1CCCCC1CCN1CCOCC1 (centres undefined),-8%,10%[46.1 µM],-5%,34,8%[46.1 µM],-14%
SMILES,Vaccinia Venus,MARV entry inh,FMDV antiviral,HCMV inh,LASV entry inh,Vaccinia mCherry
CCc1ccc(/C=C2\SC(=S)N(CCCC(=O)NC3=NCCS3)C2=O)cc1,-16%,·,14µM*,-74*,·,-6%
COc1cc(NC(=O)c2ccc(C)cc2)ccc1NC(=O)c1cc2ccccc2o1,1%,-25%,-9%,9,-3%,-5%
CNC(=O)[C@@H]1C[C@H](Sc2nc3ccccc3[nH]2)CN1Cc1ccccc1C(F)(F)F,-22%,·,-9%,·,·,-25%
C=C(C#Cc1ccc(OC)cc1)CCN1C=C(C(=O)OCC)C(c2ccccc2)NC1=O (centres undefined),·,6%[14.2 µM],·,·,?,·
CS(=O)(=O)c1ccc(C(=O)OCC(=O)NC(=O)NC2CCCCC2)cc1[N+](=O)[O-],-22%,·,·,·,·,-25%
CCOC(=O)Cc1csc(NC(=O)Cn2cnc3c2c(=O)n(C)c(=O)n3C)n1,1%,2%[46.1 µM],?,15,0%,-3%
Cc1c(C(=O)NCc2ccc([N+](=O)[O-])cc2)sc(=O)n1Cc1ccc(-c2ccccc2)cc1,-17%,·,-25%,-84*,·,-14%
CC1CCN(c2ccc(-c3cccs3)nn2)CC1,-20%,·,7.9µM*,-66*,·,i
COc1cccc(OC)c1OCCCN1CCC(Cc2ccccc2)CC1,-4%,11µM*,19%,-1,?,-14%
CCN(CC)CCN(C(=O)c1ccc2c(c1)CCCC2)c1nc2ccc(C)cc2s1,-17%,10µM*,?,10,?,-24%
CC(C)CCC(=O)N1CCOC1=O,-10%,·,-15%,57,·,i
Nc1nc(C2CC2)c(Sc2sc(N)nc2C2CC2)s1,?,?,25µM*,-72*,2.5µM*,·
O=Cc1ccc(-c2cccs2)s1,?,?,26%,13,10µM*,-26%
O=C1CCN(Cc2ccccc2)CCN1CCO,-13%,·,-5%,?,·,i
CCSc1nnc(NS(=O)(=O)c2ccc(OC)cc2)s1,·,·,17%,36,·,·
CCOC(=O)[C@]12Cc3ccccc3[C@H]1N(C(C)C)C(=O)c1ccccc12,?,·,18µM*,-105*,·,?
COC(=O)c1ccc(CN2C(=O)[C@@]3(CC(C)=C[C@@H](COc4ccccc4)O3)c3ccccc32)cc1,·,21%[14.2 µM],·,·,·,·
CCOc1ccc(CCNc2nc3c(c(=O)n(C)c(=O)n3C)n2CC)cc1OCC,·,?,-25%,-97*,?,·
CN(C)S(=O)(=O)c1cccc(NC(=O)CSc2cccc3cccnc23)c1,?,?,59%,-101*,-20%,?
COc1cc(OC)c(NC(=O)C2CCN(S(=O)(=O)c3ccc4c(c3)CC(C)N4C(C)=O)CC2)cc1Cl (centres undefined),·,·,?,-19,·,·
CCOC(=O)CCN1C(=O)[C@H]2[C@H]3[C@H](O)[C@H](O)C/C(=N\NC(=O)OCc4ccccc4)[C@@H]3CC[C@H]2C1=O,·,29%[14.2 µM],·,·,·,·
CCCCN=c1scc(-c2ccc3c(c2)NC(=O)CO3)n1N=C1CCCC1,·,?,25µM*,-76*,?,·
Cc1nc2cc(Oc3nc(NCCN(C)C)nc4ccsc34)ccc2s1,-9%,·,-9%,-23,·,-10%
